TROY NFkB inh: TROY signaling inhibition. inhibition, % at 10 µM. 0.98% of 360,000 active. Q293 LMP1-TROYcd NF-kB luciferase reporter, 4 h;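 active = compounds whose plate-normalised and pattern-corrected inhibition of the luciferase reporter signal at the single screening dose is 50% or more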
Peg3 prom inh: Peg3 promoter activity inhibition | HeLa PEG-Prom luciferase reporter, luminescence, overnight | inhibition, % at 20 µM | 1.7% of 360,000 active | AID 588405;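 active = inhibition of at least 50% at 20 µM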
TWEAK-Fn14 inh: inhibitors of TWEAK-Fn14 interaction signaling; inhibition, % at 10 µM; TWEAK-stimulated Fn14 reporter cells, luciferase luminescence, 8 h; 2% of 360,000 active; in the data active = inhibition above about 50%
CF NFkB block: blocks PAF-induced NF-kB reporter in cystic fibrosis cells; KKLEB NF-kB-GFP reporter, GFP fluorescence overnight; inhibition, % at 5 µM; 0.86% of 360,000 active; AID 588850;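 active = at least 50% inhibition at 5 µM, scaled per plate between neutral and stimulator controls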;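 also: PAF is a Pseudomonas aeruginosa culture filtrate used as stimulus; plate controls were PAF-stimulated DMSO wells for no effect and unstimulated DMSO wells for full effect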
KKLEB tox: reduces viability of KKLEB cystic fibrosis airway cells | KKLEB CF airway cells viability, ATPlite luminescence, overnight; active compounds read low; cells stimulated with P. aeruginosa culture filtrate | AID 602141 | activity change (cytotoxicity), % at 5 µM | 0.36% of 360,000 active;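 active = corrected activity change at or below -50% at 5 µM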
HIF-2a block: HIF-2a inhibition; 786-0 RCC cells HIF-2a reporter, luciferase luminescence, overnight; inhibition, % at 18.8 µM; 0.72% of 360,000 active;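 active = inhibition of the luminescence signal of 40% or more relative to plate controls, in a single-dose primary screen at 18.75 µM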
* hit, by the source's call; / = no result given. Rows were chosen to be rich in hits. Some 4% of all compounds tested hit in one or more screens of this group.

SMILES	TROY NFkB inh	Peg3 prom inh	TWEAK-Fn14 inh	CF NFkB block	KKLEB tox	HIF-2a block
O=C1CSC(c2ccc3c(c2)OCO3)N1c1ccc(Oc2ccccc2)cc1 (configuration not stated)	3	12	-2	4	-97*	26
CCOC(=O)C1=C(C)OC(N)=C(C(=O)OCC)C1c1ccncc1 (configuration not stated)	13	0	2	7	-2	19
Clc1ccc(/C=C/c2nc3ccccc3[nH]2)cc1	16	-50	81*	-14	-74*	-46
Cc1ccccc1-n1nc2c(c1NC(=O)C1CCCC1)CS(=O)(=O)C2	0	-12	5	-10	9	0
COCc1nnc(NS(=O)(=O)c2ccc([N+](=O)[O-])cc2)s1	-2	4	-3	-4	11	6
Cc1cccc(C)c1NC(=O)CSc1nc(C)c(CC(=O)c2ccc(Br)cc2)c(C)c1C#N	17	60*	-47	2	-2	13
O=C(COC(=O)c1ccc(Cl)s1)c1ccc[nH]1	-66	-27	-6	-41	13	-13
CC(=O)NC(Nc1c(C)n(C)n(-c2ccccc2)c1=O)C(Cl)(Cl)Cl (configuration not stated)	63*	13	-1	0	0	13
COc1cc(/C=C(/C#N)C(=O)Nc2ccc(C)cc2)ccc1Oc1nc(Cl)ncc1F	25	51*	-15	14	-20	13
CCc1ccc(-c2nc(CN3CCC(C(=O)N4CCN(c5ccccn5)CC4)CC3)c(C)o2)cc1	2	30	35	-2	-20	-12
Nc1nc(CCl)nc(N(c2ccccc2)c2ccccc2)n1	0	46	10	70*	-73*	37
c1ccc2c(c1)CC(N1CCCCC1)c1ccccc1S2 (configuration not stated)	-6	13	-1	12	-5	8
Cc1ccc(NC(=O)CCN2C(=O)CSC2=O)c(C)c1	/	-9	74*	9	-7	-19
COc1ccccc1NC(=O)Nc1nc(CC(=O)N2CCN(c3ccc(F)cc3)CC2)cs1	40	45	51*	14	-20	-3
COc1ccc(-c2coc3c(C(=O)NCCN(C)C)cccc23)c(C)c1	26	28	2	-5	3	3
CCN(CC)c1ccc2c(C)c(Cl)c(=O)oc2c1	-38	-36	-17	5	-9	-71
Cn1c(NCC(O)c2ccccc2)nc2c1c(=O)n(Cc1ccc(Cl)c(Cl)c1)c(=O)n2C (configuration not stated)	54*	53*	49	4	-4	31
O=C(CNC(=O)c1cccs1)c1ccc(Cl)cc1	8	-303	23	6	4	-184
O=C(NNC(=O)c1cc(-c2ccccc2)nc2ccccc12)Nc1cccc(Cl)c1	69*	48	39	-25	-9	-2
CCOC(=O)C(C)(C)NS(=O)(=O)c1ccc(Cl)c([N+](=O)[O-])c1	-4	15	14	-6	-2	6
CN(C)CCNC(=O)c1cccc(-c2cnc3c(NC=O)cc(/C=C/c4ccccc4)cn23)c1	8	97*	-56	-11	-1	-44
CC(=O)Nc1ccc(NC(=O)C2CC(=O)N(Cc3ccccc3)C2)cc1 (configuration not stated)	11	-2	6	-1	7	21
O=[N+]([O-])c1cc(Cl)ccc1Sc1cccc2cccnc12	-4	5	9	4	-6	-14
CC(C)c1ccc(OCc2ccc(C(=O)O)o2)cc1	-30	51*	37	13	-7	49*
O=c1cc(-c2ccccc2)nc2c(-c3ccccc3)c(C(F)(F)F)[nH]n12	56*	29	22	20	-11	9
SMILES	TROY NFkB inh	Peg3 prom inh	TWEAK-Fn14 inh	CF NFkB block	KKLEB tox	HIF-2a block
Cc1ccccc1NNC(=O)C(=O)NNc1ccccc1C	-32	7	10	-23	16	9
CC1(C)C=Cc2c(c3c(c4c(=O)c(-c5ccc(O)cc5)coc24)OC(C)(C)CC3)O1	-1	63*	17	35	-21	-27
CC(Nc1nc(-c2ccc(Cl)cc2)cs1)c1nc2cc(Cl)c(N3CCCCC3)cc2n1CCOCCO (configuration not stated)	40	47	54*	-1	-9	1
O=C(Cc1cccs1)Nc1nc2c(s1)CCCC2	-17	-223	-91	-6	-10	-226
CCOC(=O)N1CCN(c2ccc(S(=O)(=O)N(Cc3ccccc3)Cc3ccccc3)cn2)CC1	62*	-19	42	6	-18	-40
CCC(C(=O)N1CCc2ccccc2C1)n1nc(C)n2c(cc3occc32)c1=O (configuration not stated)	/	19	81*	-4	10	18
CCN=C1S/C(=C\c2cc(OCC)c(O)cc2Br)C(=O)N1CC	29	51*	23	47	-29	15
CC(=O)N(/N=C/c1ccc([N+](=O)[O-])o1)c1nc2ccccc2c(=O)n1-c1ccccc1	-2	13	-5	-15	-2	-8
Cn1cccc1C(=O)NC(=O)COC(=O)C12CC3CC(CC(O)(C3)C1)C2	79*	-102	44	4	-10	-92
Cc1ccc(S(=O)(=O)/N=C2\C=C(NS(=O)(=O)c3ccccc3)C(=O)c3ccccc32)c(C)c1	21	-15	-19	78*	-6	-5
O=C(c1ccc2c(c1)OCO2)N1CCN(S(=O)(=O)c2ccccc2)CC1	2	15	2	-4	7	9
O=C(NCC(c1ccco1)N1CCOCC1)c1cccc([N+](=O)[O-])c1 (configuration not stated)	19	-9	13	1	-7	12
NC(Cc1ccc(C(F)(F)F)cc1)c1csc(NC(=O)NCCc2ccccc2)n1 (configuration not stated)	4	109*	-5	36	-32	3
COCCCn1c(-c2ccc(S(=O)(=O)N3CCOCC3)cc2)csc1=Nc1ccccc1	29	9	71*	-15	0	12
CC1(C)C[C@H](O)[C@]2(CO)[C@H](O)C[C@]3(C)C(=CCC4[C@@]5(C)CC[C@H](O)C(C)(C)C5CC[C@]43C)[C@@H]2C1 (some centres not stated)	-4	95*	-29	69*	-65*	12
COc1cccc(CN(C)C(=O)c2ccc(S(=O)(=O)Nc3ccccc3F)cc2)c1OC	-11	2	-22	-1	8	8
Cc1ccc(C(=O)/C=C2\NCCNC2=O)cc1	-28	-170	15	-11	0	-137
COc1ccc(Nc2nc3cc(C)ccc3cc2C#N)c(OC)c1	-3	15	-5	21	-33	12
Nc1cc2c(cc1Cl)-c1ccccc1C2	-50	-281	-66	-1	2	-206
COCCN1Cc2cc3cc(C)ccc3nc2SC1=Nc1cccc(OC)c1	-11	-13	16	2	-2	-23
O=C(Nc1ccccc1)Nc1cc(Cl)cc(Cl)c1	51*	-62	41	48	-45	-158
O=C(Nc1ccc(Cl)cc1)c1ccc(S(=O)(=O)N2CCOCC2)cc1	2	-12	46	-25	6	-1
[O-][N+]1=c2ccc(Nc3ccccc3)cc2=NC12CCCCC2	-19	104*	36	85*	-45	-17

Source: PubChem BioAssay (Sanford-Burnham Center for Chemical Genomics)
